The full data set covers some 8,800 targets. This sample favours those with a hit. About 0.5% of all pairs of compound and target were hits.
What follows are targets tested with CS(=O)(=O)CCNCc1ccc(-c2ccc3ncnc(Nc4ccc(OCc5cccc(F)c5)c(Cl)c4)c3c2)o1 [lapatinib] (assay: log2 fold change, soluble protein after heating vs DMSO (PISA); higher = thermal stabilisation; K562 lysate, 10 uM; active = over 0.2 and 3.5 SD of the protein, either way, in both replicates (recomputed)).
How it was run: (§1)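 To prepare the extract, K562 pellets were dounce-homogenised in PBS pH 7.4 with 1 mM MgCl2, giving crude material at 1 mg/mL protein. This was treated with 10 μM compound for 30 min, then heated in aliquots for 3 min over 48°C-58°C before pooling and addition of NP-40 to 0.5% at 4°C. Centrifugation at 21,000xg for 90 min left soluble protein in the supernatant, which TMTpro 16plex LC-MS/MS quantified with equalised channel sums. Results are log-two fold changes in thermal stability compared with solvent controls, from duplicates.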

UniProt Q9NXU5, sequence (Q9NXU5 whole entry, looked up): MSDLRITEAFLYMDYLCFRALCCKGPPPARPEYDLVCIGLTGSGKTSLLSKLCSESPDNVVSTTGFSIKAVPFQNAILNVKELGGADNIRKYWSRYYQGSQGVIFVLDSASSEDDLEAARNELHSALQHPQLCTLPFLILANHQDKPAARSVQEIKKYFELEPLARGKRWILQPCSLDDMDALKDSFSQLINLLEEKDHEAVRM
UniProt Q9BTT0, sequence (Q9BTT0 whole entry, looked up): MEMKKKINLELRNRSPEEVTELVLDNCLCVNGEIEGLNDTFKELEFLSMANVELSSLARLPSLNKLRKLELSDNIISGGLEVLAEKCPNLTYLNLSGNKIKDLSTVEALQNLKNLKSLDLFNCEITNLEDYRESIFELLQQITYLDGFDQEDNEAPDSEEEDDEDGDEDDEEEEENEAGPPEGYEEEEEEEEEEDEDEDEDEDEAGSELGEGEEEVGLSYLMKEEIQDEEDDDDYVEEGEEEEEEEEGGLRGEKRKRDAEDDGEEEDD
UniProt O43182, sequence (O43182 whole entry, looked up): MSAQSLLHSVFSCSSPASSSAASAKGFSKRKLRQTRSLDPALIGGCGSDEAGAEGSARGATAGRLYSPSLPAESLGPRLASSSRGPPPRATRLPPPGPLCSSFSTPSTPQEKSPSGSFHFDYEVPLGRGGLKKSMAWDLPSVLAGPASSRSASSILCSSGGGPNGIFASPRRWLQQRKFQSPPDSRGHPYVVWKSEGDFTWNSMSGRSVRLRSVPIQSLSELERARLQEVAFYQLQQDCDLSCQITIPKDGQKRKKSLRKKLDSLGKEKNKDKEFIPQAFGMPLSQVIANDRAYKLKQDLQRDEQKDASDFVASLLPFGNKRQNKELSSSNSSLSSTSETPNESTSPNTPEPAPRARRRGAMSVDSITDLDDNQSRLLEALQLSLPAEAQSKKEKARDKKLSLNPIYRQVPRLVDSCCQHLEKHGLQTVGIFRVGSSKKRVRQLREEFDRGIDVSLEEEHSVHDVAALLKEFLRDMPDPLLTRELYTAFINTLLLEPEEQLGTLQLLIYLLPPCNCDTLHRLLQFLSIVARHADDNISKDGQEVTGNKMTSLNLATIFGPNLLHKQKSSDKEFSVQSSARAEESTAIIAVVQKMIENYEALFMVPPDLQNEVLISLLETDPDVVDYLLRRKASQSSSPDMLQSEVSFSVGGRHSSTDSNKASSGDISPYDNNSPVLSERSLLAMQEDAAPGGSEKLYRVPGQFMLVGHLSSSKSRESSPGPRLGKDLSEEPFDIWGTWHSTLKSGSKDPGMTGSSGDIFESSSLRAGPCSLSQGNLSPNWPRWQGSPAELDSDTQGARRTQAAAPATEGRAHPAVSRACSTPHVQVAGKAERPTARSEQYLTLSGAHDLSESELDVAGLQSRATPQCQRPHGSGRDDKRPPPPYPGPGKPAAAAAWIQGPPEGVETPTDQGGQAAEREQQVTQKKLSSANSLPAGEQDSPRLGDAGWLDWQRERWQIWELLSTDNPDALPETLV
UniProt P51649, sequence (P51649 whole entry, looked up): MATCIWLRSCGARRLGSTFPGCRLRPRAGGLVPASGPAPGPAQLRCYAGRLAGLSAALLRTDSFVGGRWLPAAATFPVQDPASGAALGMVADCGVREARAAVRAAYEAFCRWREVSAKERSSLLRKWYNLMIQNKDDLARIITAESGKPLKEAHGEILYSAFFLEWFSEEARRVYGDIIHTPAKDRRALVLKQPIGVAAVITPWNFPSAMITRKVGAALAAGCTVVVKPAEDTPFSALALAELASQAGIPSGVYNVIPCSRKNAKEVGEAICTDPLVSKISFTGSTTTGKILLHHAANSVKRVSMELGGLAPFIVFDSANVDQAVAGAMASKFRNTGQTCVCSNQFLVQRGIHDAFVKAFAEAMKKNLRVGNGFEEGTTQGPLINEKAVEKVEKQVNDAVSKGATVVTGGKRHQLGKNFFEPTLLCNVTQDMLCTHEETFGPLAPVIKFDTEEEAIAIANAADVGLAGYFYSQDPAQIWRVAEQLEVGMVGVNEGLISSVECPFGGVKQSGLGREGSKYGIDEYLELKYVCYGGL
UniProt P31751, sequence (P31751 whole entry, looked up): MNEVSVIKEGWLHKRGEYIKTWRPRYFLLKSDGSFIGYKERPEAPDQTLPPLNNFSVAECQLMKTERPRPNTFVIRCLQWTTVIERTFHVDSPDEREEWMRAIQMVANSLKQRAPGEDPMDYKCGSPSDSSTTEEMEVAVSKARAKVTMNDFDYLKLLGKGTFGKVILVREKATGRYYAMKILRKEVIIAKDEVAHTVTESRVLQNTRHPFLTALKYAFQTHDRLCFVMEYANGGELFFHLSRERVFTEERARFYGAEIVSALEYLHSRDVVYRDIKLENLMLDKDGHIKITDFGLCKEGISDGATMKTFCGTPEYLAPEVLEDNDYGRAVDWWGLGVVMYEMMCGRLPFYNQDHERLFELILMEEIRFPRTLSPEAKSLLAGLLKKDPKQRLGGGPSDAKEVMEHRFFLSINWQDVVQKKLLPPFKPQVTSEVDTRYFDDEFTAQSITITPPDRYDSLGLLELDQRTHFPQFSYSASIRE
UniProt P07311, sequence (P07311 whole entry, looked up): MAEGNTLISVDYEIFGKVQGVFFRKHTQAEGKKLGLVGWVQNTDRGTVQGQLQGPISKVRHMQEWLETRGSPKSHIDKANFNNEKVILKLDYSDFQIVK
UniProt Q9NP73, sequence (Q9NP73 whole entry, looked up): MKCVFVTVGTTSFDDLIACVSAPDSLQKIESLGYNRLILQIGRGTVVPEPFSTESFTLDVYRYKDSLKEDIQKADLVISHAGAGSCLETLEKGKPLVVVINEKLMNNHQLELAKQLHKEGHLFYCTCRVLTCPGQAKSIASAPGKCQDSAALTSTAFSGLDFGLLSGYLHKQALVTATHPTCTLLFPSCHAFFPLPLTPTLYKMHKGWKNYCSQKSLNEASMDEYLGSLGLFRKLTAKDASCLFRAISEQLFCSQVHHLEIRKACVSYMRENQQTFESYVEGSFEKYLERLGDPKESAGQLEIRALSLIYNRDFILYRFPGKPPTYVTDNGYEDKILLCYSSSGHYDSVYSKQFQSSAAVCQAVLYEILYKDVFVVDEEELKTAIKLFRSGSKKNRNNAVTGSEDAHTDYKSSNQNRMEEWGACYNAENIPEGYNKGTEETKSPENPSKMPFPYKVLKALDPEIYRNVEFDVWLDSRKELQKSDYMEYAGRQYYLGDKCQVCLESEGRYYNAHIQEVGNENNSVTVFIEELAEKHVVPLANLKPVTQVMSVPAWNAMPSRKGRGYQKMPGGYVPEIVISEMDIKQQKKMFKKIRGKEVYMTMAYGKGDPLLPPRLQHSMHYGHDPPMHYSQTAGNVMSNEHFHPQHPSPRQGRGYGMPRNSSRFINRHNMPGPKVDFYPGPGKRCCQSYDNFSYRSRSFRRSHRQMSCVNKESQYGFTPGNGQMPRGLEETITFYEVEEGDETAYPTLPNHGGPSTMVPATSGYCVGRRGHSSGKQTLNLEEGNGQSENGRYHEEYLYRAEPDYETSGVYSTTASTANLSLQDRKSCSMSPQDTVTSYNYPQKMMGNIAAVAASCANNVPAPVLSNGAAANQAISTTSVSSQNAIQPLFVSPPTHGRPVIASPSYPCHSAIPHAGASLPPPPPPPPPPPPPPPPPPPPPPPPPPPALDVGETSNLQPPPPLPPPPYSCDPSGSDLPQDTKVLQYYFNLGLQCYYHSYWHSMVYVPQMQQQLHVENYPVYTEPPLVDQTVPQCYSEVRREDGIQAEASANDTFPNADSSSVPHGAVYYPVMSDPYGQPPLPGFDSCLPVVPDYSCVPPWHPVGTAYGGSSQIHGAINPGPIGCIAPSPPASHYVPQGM
UniProt P42331, sequence (P42331 whole entry, looked up): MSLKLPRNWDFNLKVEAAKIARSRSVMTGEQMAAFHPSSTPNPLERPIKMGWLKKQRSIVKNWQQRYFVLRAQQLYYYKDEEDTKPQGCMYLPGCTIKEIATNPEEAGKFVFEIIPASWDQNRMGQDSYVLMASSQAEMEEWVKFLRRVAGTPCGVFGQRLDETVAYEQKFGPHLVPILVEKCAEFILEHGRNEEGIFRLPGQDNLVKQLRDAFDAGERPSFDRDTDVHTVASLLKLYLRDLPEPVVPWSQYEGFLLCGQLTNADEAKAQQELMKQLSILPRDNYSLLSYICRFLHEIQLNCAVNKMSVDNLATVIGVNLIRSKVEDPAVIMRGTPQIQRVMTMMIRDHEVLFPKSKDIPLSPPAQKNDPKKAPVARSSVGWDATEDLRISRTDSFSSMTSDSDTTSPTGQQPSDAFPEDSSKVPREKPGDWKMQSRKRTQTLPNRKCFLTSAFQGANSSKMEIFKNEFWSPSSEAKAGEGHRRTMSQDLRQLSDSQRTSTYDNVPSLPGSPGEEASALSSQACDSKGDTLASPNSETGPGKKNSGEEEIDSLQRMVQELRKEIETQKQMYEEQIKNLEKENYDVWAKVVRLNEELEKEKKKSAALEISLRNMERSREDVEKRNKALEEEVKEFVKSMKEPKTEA
UniProt Q8N6T3, sequence (Q8N6T3 whole entry, looked up): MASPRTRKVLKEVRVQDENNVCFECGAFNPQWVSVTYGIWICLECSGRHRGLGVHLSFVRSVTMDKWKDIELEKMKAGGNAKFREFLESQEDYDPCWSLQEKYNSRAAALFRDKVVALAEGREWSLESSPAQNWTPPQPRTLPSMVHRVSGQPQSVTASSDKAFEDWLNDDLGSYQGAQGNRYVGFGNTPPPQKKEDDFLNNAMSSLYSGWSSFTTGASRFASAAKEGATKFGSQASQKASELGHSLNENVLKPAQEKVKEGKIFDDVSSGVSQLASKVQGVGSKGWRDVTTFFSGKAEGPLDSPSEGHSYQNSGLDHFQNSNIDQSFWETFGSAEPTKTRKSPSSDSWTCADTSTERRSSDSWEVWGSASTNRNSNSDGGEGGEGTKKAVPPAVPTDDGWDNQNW
UniProt P39687, sequence (P39687 whole entry, looked up): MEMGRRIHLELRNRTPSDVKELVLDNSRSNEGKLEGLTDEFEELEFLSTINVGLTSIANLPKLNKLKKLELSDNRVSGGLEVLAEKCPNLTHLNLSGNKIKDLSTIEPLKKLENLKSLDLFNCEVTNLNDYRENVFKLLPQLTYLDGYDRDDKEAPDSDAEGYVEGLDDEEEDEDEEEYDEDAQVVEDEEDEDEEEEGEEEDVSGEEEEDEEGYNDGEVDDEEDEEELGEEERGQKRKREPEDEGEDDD

| Target | log2 fold change |
| --- | --- |
| ARHGAP25 isoform 4 (UniProt P42331) | 0.011 (inactive) |
| ARAF (UniProt P10398) | -0.019 (inactive) |
| ANP32A (UniProt P39687) | 0.068 (inactive) |
| ALDH5A1 isoform 2 (UniProt P51649) | -0.012 (inactive) |
| ANP32E (UniProt Q9BTT0) | -0.026 (inactive) |
| AKAP8L (UniProt Q9ULX6) | 0.017 (inactive) |
| ABHD13 (UniProt Q7L211) | -0.059 (inactive) |
| ANXA11 (UniProt P50995) | -0.005 (inactive) |
| ADD1 isoform 3 (UniProt P35611) | -0.017 (inactive) |
| AK2 (UniProt P54819) | 0.058 (inactive) |
| AKAP8 (UniProt O43823) | 0.008 (inactive) |
| ARFGAP1 (UniProt Q8N6T3) | 0.002 (inactive) |
| ANAPC7 (UniProt Q9UJX3) | -0.017 (inactive) |
| ALDH6A1 (UniProt Q02252) | -0.04 (inactive) |
| ANKRD27 (UniProt Q96NW4) | 0.025 (inactive) |
| ALG13 (UniProt Q9NP73) | 0.017 (inactive) |
| ASB6 (UniProt Q9NWX5) | -0.04 (inactive) |
| ACAT1 (UniProt P24752) | -0.024 (inactive) |

| Target | log2 fold change |
| --- | --- |
| ANKRD54 (UniProt Q6NXT1) | 0.038 (inactive) |
| AKT2 (UniProt P31751) | -0.022 (inactive) |
| AP5B1 (UniProt Q2VPB7) | 0.095 (inactive) |
| ANXA1 (UniProt P04083) | 0.005 (inactive) |
| ARHGAP21 (UniProt Q5T5U3) | 0.081 (inactive) |
| ACYP1 (UniProt P07311) | -0.001 (inactive) |
| AKAP11 (UniProt Q9UKA4) | 0.021 (inactive) |
| ALDH2 (UniProt P05091) | 0 (inactive) |
| ARHGAP6 (UniProt O43182) | 0.006 (inactive) |
| ACSL1 (UniProt P33121) | -0.03 (inactive) |
| ARMC6 (UniProt Q6NXE6) | 0 (inactive) |
| AFF1 isoform 2 (UniProt P51825) | -0.055 (inactive) |
| ANKRD30A (UniProt Q9BXX3) | -0.228 (inactive) |
| AMDHD2 isoform 3 (UniProt Q9Y303) | 0.014 (inactive) |
| ANXA5 (UniProt P08758) | 0.005 (inactive) |
| ACTG1 (UniProt I3L4N8) | -0.072 (inactive) |
| ARL15 (UniProt Q9NXU5) | -0.001 (inactive) |

These targets were tested with CS(=O)(=O)N1CCN(Cc2cc3nc(-c4cccc5[nH]ncc45)nc(N4CCOCC4)c3s2)CC1 [pictilisib] in the same assay as above.
How it was run: as §1

| Target | log2 fold change |
| --- | --- |
| ARHGAP25 isoform 4 (UniProt P42331) | -0.024 (inactive) |
| ARAF (UniProt P10398) | 0.011 (inactive) |
| ANP32A (UniProt P39687) | -0.001 (inactive) |
| ALDH5A1 isoform 2 (UniProt P51649) | -0.049 (inactive) |
| ANP32E (UniProt Q9BTT0) | 0.003 (inactive) |
| AKAP8L (UniProt Q9ULX6) | -0.018 (inactive) |
| ABHD13 (UniProt Q7L211) | 0.049 (inactive) |
| ANXA11 (UniProt P50995) | -0.008 (inactive) |
| ADD1 isoform 3 (UniProt P35611) | 0.003 (inactive) |
| AK2 (UniProt P54819) | -0.005 (inactive) |
| AKAP8 (UniProt O43823) | -0.126 (inactive) |
| ARFGAP1 (UniProt Q8N6T3) | 0.175 (inactive) |
| ANAPC7 (UniProt Q9UJX3) | 0.002 (inactive) |
| ALDH6A1 (UniProt Q02252) | -0.028 (inactive) |
| ANKRD27 (UniProt Q96NW4) | -0.026 (inactive) |
| ALG13 (UniProt Q9NP73) | -0.002 (inactive) |
| ASB6 (UniProt Q9NWX5) | -0.029 (inactive) |
| ACAT1 (UniProt P24752) | -0.013 (inactive) |

| Target | log2 fold change |
| --- | --- |
| ANKRD54 (UniProt Q6NXT1) | -0.008 (inactive) |
| AKT2 (UniProt P31751) | 0.005 (inactive) |
| AP5B1 (UniProt Q2VPB7) | -0.046 (inactive) |
| ANXA1 (UniProt P04083) | 0.013 (inactive) |
| ARHGAP21 (UniProt Q5T5U3) | -0.116 (inactive) |
| ACYP1 (UniProt P07311) | -0.044 (inactive) |
| AKAP11 (UniProt Q9UKA4) | -0.08 (inactive) |
| ALDH2 (UniProt P05091) | 0 (inactive) |
| ARHGAP6 (UniProt O43182) | 0.012 (inactive) |
| ACSL1 (UniProt P33121) | -0.094 (inactive) |
| ARMC6 (UniProt Q6NXE6) | -0.015 (inactive) |
| AFF1 isoform 2 (UniProt P51825) | -0.063 (inactive) |
| ANKRD30A (UniProt Q9BXX3) | 0.028 (inactive) |
| AMDHD2 isoform 3 (UniProt Q9Y303) | -0.081 (inactive) |
| ANXA5 (UniProt P08758) | -0.009 (inactive) |
| ACTG1 (UniProt I3L4N8) | -0.209 (inactive) |
| ARL15 (UniProt Q9NXU5) | 0.097 (inactive) |
